PubChem BioAssay (NCATS)
Results filed as inconclusive are left out. The source made the active and inactive calls. Calls come from the whole dose curve; as a rule, active = well fitted inhibition curve with a large enough effect; inconclusive = small, poorly fitted or top-dose-only effect; inactive = no such curve, though single readings can be large or run the other way. Where a SMILES comes first, the peptide text is derived from it.

biological target: Cytochrome P450 2C19 (Homo sapiens) (UniProt P33261); assay: qHTS Assay for Inhibitors and Substrates of Cytochrome P450 2C19 (AID 899); details: recombinant CYP2C19, luciferin-H EGE luminescence; series mostly up to 57.1 µM; activity, negative = inhibition: at the top concentration; note: nearly all actives have a fitted effect of over 60% in size
Sequence (P33261 whole entry, looked up): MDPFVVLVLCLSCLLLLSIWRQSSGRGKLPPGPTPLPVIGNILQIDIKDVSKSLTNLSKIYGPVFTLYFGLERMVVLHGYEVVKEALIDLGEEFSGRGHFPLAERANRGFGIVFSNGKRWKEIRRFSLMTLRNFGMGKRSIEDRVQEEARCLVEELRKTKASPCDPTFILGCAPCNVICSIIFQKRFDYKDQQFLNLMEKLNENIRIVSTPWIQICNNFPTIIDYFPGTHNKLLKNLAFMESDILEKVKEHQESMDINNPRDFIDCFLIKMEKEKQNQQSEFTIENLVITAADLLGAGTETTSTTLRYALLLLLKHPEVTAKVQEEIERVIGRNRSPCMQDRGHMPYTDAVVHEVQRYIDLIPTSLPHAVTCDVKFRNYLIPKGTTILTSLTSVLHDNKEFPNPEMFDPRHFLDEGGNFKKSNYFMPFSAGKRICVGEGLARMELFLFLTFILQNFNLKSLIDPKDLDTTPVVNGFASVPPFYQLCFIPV
Protocol: NIH Molecular Libraries Screening Centers Network [MLSCN]
NIH Chemical Genomics Center [NCGC]
The P450 gene superfamily is involved in the metabolism and clearance of xenobiotics. This assay used human CYP2C19 to measure the hydroxylation of ethylene glycol ester of 6' deoxyluciferin (Luciferin-H EGE; […]) to luciferin. The luciferin is then measured by luminescence after the addition of a luciferase detection reagent. Luciferin-H EGE concentration in the assay was equal to its KM for CYP2C19. Inhibitors and some substrates limit the production of luciferin, and decrease measured luminescence.
NCGC Assay Protocol Summary:
Two uL of enzyme and substrate mix (final concentrations: 5nM CYP2C19, 10uM Luciferin-H EGE, 50mM KPO4) were dispensed into a white, solid bottom 1536-well microtiter plate. 23nL of compound was transferred by a pin tool. The plate was incubated at 37C for 10 min. Two uL of an NADPH regeneration solution (Promega supplied reagent) was dispensed and the reaction was allowed to continue for 60 min at 37C. Then the reaction was stopped by reconstituted luciferin detection buffer. After another 20 min of incubation the plate was read on the ViewLux (Perkin Elmer) at 60 sec exposure and 2x2 binning. This protocol was carried out with Promega-Glo reagents and further information can be found at http://www.promega.com/tbs/tb325/tb325.pdf. Data were normalized to the to AC100 inhibition (57uM ketoconazole).
Keywords: P450, CYP2C19, Luciferase, MLSMR, MLSCN, NIH Roadmap, qHTS, NCGC
% is set by controls: 0 for no effect and ±100 for the full control effect; potency is the fitted concentration of half-maximal effect.

Compound	activity, negative = inhibition	Potency
COc1ccc(-c2oc3cc(OC)c(OC(C)=O)c(OC)c3c(=O)c2OC)cc1OC(C)=O	-38% (inactive)	–
CCC/C=C(\CCC)C(NS(=O)(=O)c1cccc2cccnc12)c1ccc(C(=O)OC)cc1 (stereo not given)	–	3.16 µM (active)
COC(=O)[C@@]1(Cc2ccc(OC)cc2)[C@H]2c3cc(C(=O)N4CCCC4)n(CCc4c[nH]c5cc(F)ccc45)c3C[C@H]2CN1C(=O)c1ccccc1	–	3.98 µM (active)
CC(C)C[C@@H](CC(=O)N[C@@H](CCCN)CC(=O)N[C@@H]1CCCC[C@H]1C(=O)N[C@H](CC(=O)N[C@@H](CCC(=O)O)CC(=O)O)Cc1c[nH]c2ccccc12)NC(=O)[C@@H]1CCCC[C@H]1N	2.79% (inactive)	–
CC(C)C[C@@H](CC(=O)N[C@@H](CCC(=O)O)CC(=O)O)NC(=O)[C@@H]1CNCC[C@H]1NC(=O)C[C@@H](NC(=O)C[C@H](Cc1c[nH]c2ccccc12)NC(=O)[C@@H]1CCCC[C@H]1N)C(C)C	-8.34% (inactive)	–
C[C@@H](C(=O)NCCF)[C@H]1C[C@]1(C)[C@H](NC(=O)OCc1ccccc1)c1ccccc1	–	1.26 µM (active)
C[C@@H](C(=O)Nc1ccc2ccccc2c1)[C@H]1C[C@]1(C)[C@H](NS(=O)(=O)c1ccc2ccccc2c1)c1ccccc1	–	0.251 µM (active)
O=C1C=CC2=C3c4cc(O)c(O)cc4C[C@@]3(O)COC2=C1O	–	6.31 µM (active)
COC(=O)[C@@]1(Cc2ccccc2)[C@H]2c3cc(C(=O)N4CCCC4)n(Cc4cc(F)cc5c4OCOC5)c3C[C@H]2CN1C(=O)c1ccccc1	–	0.251 µM (active)
Cc1c(C(=O)O)c(O)cc2c1C(=O)c1c(O)c([C@@H]3O[C@H](CO)[C@@H](O)[C@H](O)[C@@H]3O)c(O)c(O)c1C2=O	-4.95% (inactive)	–
CC(C)C[C@@H](CC(=O)N[C@@H](CCCN)CC(=O)N[C@@H]1CCNC[C@H]1C(=O)N[C@H](CC(=O)N[C@@H](CCC(=O)O)CC(=O)O)Cc1ccccc1)NC(=O)[C@@H]1CNCC[C@H]1N	-21.4% (inactive)	–
CC(C)C[C@@H](CC(=O)N[C@@H](CCCN)CC(=O)N[C@@H]1CCNC[C@H]1C(=O)N[C@H](CC(=O)N[C@@H](CCC(=O)O)CC(=O)O)Cc1ccccc1)NC(=O)[C@@H]1CCCC[C@H]1N	24.5% (inactive)	–
NCCC[C@@H](CC(=O)N[C@@H]1CCCC[C@H]1C(=O)N[C@H](CC(=O)N[C@@H](CCC(=O)O)CC(=O)O)Cc1c[nH]c2ccccc12)NC(=O)C[C@H](Cc1ccccc1)NC(=O)[C@@H]1CCCC[C@H]1N	-19.9% (inactive)	–
C[C@@H](C(=O)NCc1ccccn1)[C@H]1C[C@]1(C)[C@H](NC(=O)OCc1ccccc1)c1ccccc1	–	2 µM (active)
C/C(=C\COc1cc(=O)[nH]c2ccccc12)CC[C@@H](O)C(C)(C)O	-31.3% (inactive)	–
c1ccc2c(c1)Cc1cc3ccccc3nc1-2	–	5.01 µM (active)
C=C1C(=O)C=C2CN(C(=O)c3ccccc3)[C@@](Cc3ccc(F)cc3)(C(=O)OC)[C@@H]12	–	5.01 µM (active)
CC(C)[C@@H](CC(=O)N[C@@H]1CCNC[C@H]1C(=O)N[C@H](CC(=O)N[C@@H](CCC(=O)O)CC(=O)O)Cc1ccccc1)NC(=O)C[C@H](Cc1ccccc1)NC(=O)[C@@H]1CNCC[C@H]1N	-32.5% (inactive)	–
CC1(C)CCC[C@@]2(C)[C@@H]1CC[C@]1(C)OC(=O)C[C@@H]21	–	15.8 µM (active)
NCCC[C@@H](CC(=O)N[C@@H]1CCCC[C@H]1C(=O)N[C@H](CC(=O)N[C@@H](CCC(=O)O)CC(=O)O)Cc1ccccc1)NC(=O)C[C@H](CO)NC(=O)[C@@H]1CNCC[C@H]1N	-54.4% (inactive)	–

Compound	activity, negative = inhibition	Potency
CCC/C=C(\CCC)C(NS(=O)(=O)c1ccc(-c2ccccc2)cc1)c1ccc(C(=O)OC)cc1 (stereo not given)	–	1.26 µM (active)
COC(=O)[C@@]1(Cc2ccc(OC)cc2)[C@H]2c3cc(C(=O)N(C)C)[nH]c3C[C@H]2CN1C(=O)c1ccccc1	–	5.01 µM (active)
CC(C)C[C@@H](CC(=O)N[C@@H](CCCN)CC(=O)N[C@@H]1CCCC[C@H]1C(=O)N[C@H](CC(=O)N[C@@H](CCC(=O)O)CC(=O)O)CC(C)C)NC(=O)[C@@H]1CCCC[C@H]1N	-31.1% (inactive)	–
CC(C)C[C@@H](CC(=O)N[C@@H](CCC(=O)O)CC(=O)O)NC(=O)[C@@H]1CCCC[C@H]1NC(=O)C[C@H](CCCN)NC(=O)C[C@H](Cc1ccccc1)NC(=O)[C@@H]1CCCC[C@H]1N	2.87% (inactive)	–
CC(C)C[C@@H](CC(=O)N[C@H](CC(=O)N[C@@H]1CCCC[C@H]1C(=O)N[C@H](CC(=O)N[C@@H](CCC(=O)O)CC(=O)O)CC(C)C)C(C)C)NC(=O)[C@@H]1CCCC[C@H]1N	8.42% (inactive)	–
CC1(NC[C@@H](O)COc2cccc3[nH]ccc23)CCC(C(C)(C)NC(=O)CBr)CC1 (stereo not given in full)	-1.4% (inactive)	–
CC(C)C[C@@H](CC(=O)N[C@H](CC(=O)N[C@@H]1CCCC[C@H]1C(=O)N[C@H](CC(=O)N[C@@H](CCC(=O)O)CC(=O)O)Cc1c[nH]c2ccccc12)C(C)C)NC(=O)[C@@H]1CNCC[C@H]1N	27.6% (inactive)	–
OC[C@@H]1O[C@@H](n2cnc3c(NCc4ccco4)ncnc32)[C@H](O)[C@H]1O	9.57% (inactive)	–
COc1cccc(-c2oc3ccccc3c(=O)c2O)c1	–	6.31 µM (active)
C[C@@H](C(=O)Nc1ccc2ccccc2c1)[C@@H]1C[C@@]1(C)[C@@H](NC(=O)OCc1ccccc1)c1ccccc1	–	3.16 µM (active)
C=C/C(=C\C)C[C@@H](CC(=O)N[C@@H](CCC(=O)O)CC(=O)O)NC(=O)[C@@H]1CNCC[C@H]1NC(=O)C[C@@H](NC(=O)C[C@H](Cc1ccccc1)NC(=O)[C@@H]1CCCC[C@H]1N)C(C)C	-1.75% (inactive)	–
C=C[C@@](C)(O)CC[C@H]1[C@]2(C)CCCC(C)(C)[C@H]2CC[C@]1(C)O	–	2 µM (active)
N[C@@H](Cc1c[nH]c2ccccc12)C(=O)NCC(=O)O (H-Trp-Gly-OH)	1.69% (inactive)	–
O=c1c(O)c(-c2ccc(O)cc2)oc2ccc(O)cc12	-19.5% (inactive)	–
Cc1ccc(C[C@H](Cc2nc3ccccc3[nH]2)c2nc3ccccc3[nH]2)cc1	–	5.01 µM (active)
CC(C)C1=CC2=CC[C@H]3[C@@](C)(CCC[C@]3(C)C(=O)O)[C@@H]2CC1	–	25.1 µM (active)
CNC(=O)[C@H](C)[C@@H]1C[C@@]1(C)[C@@H](NC(=O)OCc1ccccc1)c1ccccc1	–	0.631 µM (active)
CC(C)C[C@@H](CC(=O)N[C@@H](CCC(=O)O)CC(=O)O)NC(=O)[C@@H]1CCCC[C@H]1NC(=O)C[C@@H](NC(=O)C[C@H](Cc1c[nH]c2ccccc12)NC(=O)[C@@H]1CCCC[C@H]1N)C(C)C	-29.8% (inactive)	–
COc1ccc(-c2coc3ccc(O[C@@H]4O[C@@H](COC(C)=O)[C@@H](OC(C)=O)[C@@H](OC(C)=O)[C@H]4OC(C)=O)c(OC(C)=O)c3c2=O)cc1	13.6% (inactive)	–
CC(C)C[C@@H](CC(=O)N[C@@H](CCCN)CC(=O)N[C@@H]1CCCC[C@H]1C(=O)N[C@H](CC(=O)N[C@@H](CCC(=O)O)CC(=O)O)CC(C)C)NC(=O)[C@@H]1CNCC[C@H]1N	-17.9% (inactive)	–
